Data from PubChem BioAssay AID1892 (NMMLSC, 2009).
Hit rate of the full screen: of about 5,900 compounds, about 140 (2.4%) were called active. The entries come from a sample that favours actives as a whole. A number with no mark means an inactive call. Cut-off read from the data, not from the text of the source: active = binding response below about 16% or above about 210%; inactive = in between.

The compounds below were run against Mitogen-activated protein kinase kinase kinase 2 (Homo sapiens) (UniProt Q9Y2U5) (assay: wildtype MEKK2 PB1-MEK5 interaction enhancers or blockers – biochemical, single concentration, multiplex bead flow cytometry, confirmation (AID 1892)). Details: Alexa488-MEK5 binding to MEKK2 WT, at 10 µM, actives lie on both sides.

Compound	binding response (% of control)
COCCN1C=C2C(=O)C(C)(OC(=O)C3CCCC3)C(=O)C=C2C=C1c1ccsc1 (stereo unspecified)	96%
Cc1cccc(-c2ncc(CN3CCC(CO)(CCCc4ccccc4)CC3)cn2)c1	131%
CCCCN1C(=O)/C(=C(/C#N)C(N)=O)c2ccccc21	102%
CC(=O)N1CCN(S(=O)(=O)c2ccc(C)c([N+](=O)[O-])c2)C1C(C)C (stereo unspecified)	97%
COc1cccc(CNCCc2c[nH]c3ccccc23)c1OCc1ccccc1F	131%
CCc1nnc(NC(=O)c2sc3nc(C)cc(COC)c3c2N)s1	107%
COc1ccc(CCn2c(NN=C3CCCC3)nc3c2c(=O)[nH]c(=O)n3C)cc1	102%
CCCCn1c(SCC(=O)NCCc2ccc(OC)c(OC)c2)nc2c1c(=O)n(C)c(=O)n2C	103%
CC(C)(C)c1nnc(NC(=O)C2c3ccccc3Oc3ccccc32)s1	93%
Cc1ccccc1CCN(CC(=O)NC1CCCCC1)C(=O)c1csnn1	96%
COC(=O)c1c(NC(=O)COC(=O)[C@@H](NS(=O)(=O)c2ccccc2)C(C)C)sc2c1CCC2	96%
Cc1c(S(=O)(=O)NCc2ccccc2)c(=O)n(C)c(=O)n1C	102%
CNC(C)C#Cc1ccc2sc3cc(OC)c(OC)cc3c(=O)c2c1 (stereo unspecified)	128%
CCOc1ccc(NC(=O)Nc2cc(C)ccc2OC)cc1	106%
O=C(c1ccc(Br)o1)N(c1ccccn1)C1CCCCC1	101%
Clc1ccc(-c2nnc(SCc3nc4ccccc4s3)o2)cc1	98%
C#CCOCCOCCOCCNc1nc(N2CCN(C(=O)C([C@@H](C)CC)n3cc(C(N)COC(=O)C(F)(F)F)nn3)CC2)nc(N2CCN(C(=O)[C@H](CCCCN)n3cc(C(N)CC(C)C)nn3)CC2)n1 (stereo partly specified)	191%
C/C(=N\NC(=O)CNC(=O)C(c1ccccc1)c1ccccc1)c1ccc(C)cc1	106%
CCOC(=O)Cc1csc(NC(=O)CSc2nc(C)cc(=O)[nH]2)n1	92%
COc1ccc(-c2[nH]ncc2CN(C)Cc2c(C)n[nH]c2C)c(OC)c1	108%
COc1ccc(CC(=O)N2N=C(C)CC2(O)C(F)(F)F)cc1 (stereo unspecified)	96%
CC(C)CC(=O)NC(=S)Nc1cc(C(=O)O)ccc1Cl	102%
CCN(CC)CCC(c1ccc2c(c1)OCO2)c1c(OC)cc(OC)c2c(-c3ccccc3)cc(=O)oc12 (stereo unspecified)	134%

Compound	binding response (% of control)
CN(C)CCCN(C(=O)COc1ccccc1)c1nc2c(Cl)cccc2s1	133%
CCN1CCN(c2nc(Nc3cc(OC)ccc3OC)nc(Nc3cc(OC)ccc3OC)n2)CC1	148%
Cn1c(SCc2nc3ccccc3s2)nnc1-c1ccc2c(c1)OCO2	102%
CN1CCN(/N=C/c2ccc(C#N)cc2)CC1	92%
CCOC(=O)c1cc2c(nc1NC(=S)Nc1ccccc1)CC(C)(CC)OC2 (stereo unspecified)	101%
CC(C)c1ccc(C(=O)NCCCc2ccccc2)cc1	94%
COc1cccc(NC(=S)NCCCN2CCOCC2)c1	109%
Cc1no[n+]([O-])c1COc1ccccc1/C=C1\NC(=S)NC1=O	99%
COc1ccccc1N1CCN(CCCCOc2ccc(F)cc2)CC1	109%
O=C(COC(=O)CNC(=O)c1ccco1)Nc1ccc(F)cc1	98%
Cc1onc(-c2ccccc2Cl)c1C(=O)OCC(=O)c1ccccc1	94%
O=C(Nc1ccc(Cl)cn1)c1cnn2cccnc12	108%
O=C(CC1SCCNC1=O)Nc1ccc(Cl)c(Cl)c1 (stereo unspecified)	104%
O=c1[nH]c(=S)[nH]c2[nH]c(=S)[nH]c12	101%
O=C(OCC1O[C@@H](OC(=O)c2cc(O)c(O)c(O)c2)[C@@H](OC(=O)c2cc(O)c(O)c(O)c2)[C@@H](OC(=O)c2cc(O)c(O)c(O)c2)[C@@H]1OC(=O)c1cc(O)c(O)c(O)c1)c1cc(O)c(O)c(O)c1 (stereo partly specified)	-1% [inhibitor] (active)
Cc1ccccc1OCC(=O)Nc1ccc(N2CCN(C(=O)C(C)C)CC2)c(Cl)c1	93%
CCOc1ccc(S(=O)(=O)NCCCn2ccnc2)cc1NC(C)=O	100%
COc1cccc(C2CC(c3ccccc3)=NN2S(=O)(=O)c2ccccc2)c1OC (stereo unspecified)	98%
O=C(NCCCN1CCCCCC1)c1ccc(N2CCCC2=O)cc1	156%
Cc1cnc(NC(=O)Cn2cnc3c2c(=O)n(C)c(=O)n3C)s1	96%
COc1cc(-c2nc(-c3ccncc3)no2)cc(OC)c1OC	104%
Cc1nn(-c2ccccc2)c(NC(=O)c2cccs2)c(-c2ccc(Cl)cc2)c1=O	101%
O=C(CSc1ccc(-c2ccc(F)cc2)nn1)Nc1ccc2c(c1)OCCO2	105%

Compound	binding response (% of control)
CC(C)CC(=O)N1CCN(Cc2ccccc2Br)CC1	105%
Cc1ccc(Nc2nc(CSc3nnc(-c4ccncc4)n3-c3ccccc3C)cs2)cc1	101%
CCNC(=O)CSc1nc(-c2ccccc2)cs1	99%
Cc1noc(C)c1S(=O)(=O)N(C)Cc1ccccc1	105%
O=C(O)CC(Cc1ccccc1)C(=O)Nc1ccc([N+](=O)[O-])cc1 (stereo unspecified)	96%
COC(=O)c1cc(NC(=O)c2cc(C(C)(C)C)nn2Cc2cccc(C)c2)ccc1N1CCOCC1	102%
COc1cc(Br)c(-c2sc(Nc3ccccc3)n[n+]2-c2ccccc2)cc1OC	134%
COc1ccc(C2CC(=O)Nc3cc(C)c(C)cc32)c(OC)c1OC (stereo unspecified)	101%
CN(C)CCCNC(=O)c1cc(C(=O)Cc2ccc(Cl)cc2)c[nH]1	106%
COc1cccc(/C(C)=N/Nc2ncc(Cl)cc2Cl)c1	100%
O=C(c1ccco1)N1CCN(c2cccc(Cl)c2)CC1	93%
O=C(O)c1cccnc1NC1CCCC1	109%
c1ccc2c(c1)C(=NC1CCCCC1)NC2=NC1CCCCC1	125%
CCCCOC(=O)c1ccc(N2C(=O)CC(N3CCN(C/C=C/c4ccccc4)CC3)C2=O)cc1 (stereo unspecified)	124%
COc1ccc(S(=O)(=O)N2CN(CCc3ccc(OC)c(OC)c3)c3nc4ccccc4nc32)cc1	96%
Cc1cc(C)nc(-n2ncc3c2CC(c2ccc(C(C)C)cc2)CC3=O)n1 (stereo unspecified)	102%
O=C(OCc1cc(Cl)ccc1OC(F)F)c1cccnc1	95%
COC(=O)C1=NN(c2ccccc2)C2C(=O)N(c3ccccc3OC)C(=O)C12 (stereo unspecified)	97%
O=C(O)CCCC(=O)Nc1ccc(Oc2cccc(C(F)(F)F)c2)nc1	106%
C[C@H]1CCC(=O)N([C@H](CSc2ccccc2)Cc2ccccc2)CC1	111%
O=C(O)/C=C\C(=O)Nc1ccc(OCc2ccccc2)cc1	102%
CCOC(=O)c1c(-c2ccccc2)csc1NC(=S)NC(=O)c1ccccc1	102%
CCN(CC)CCCNC(=O)c1ccc2c(=O)n(Cc3ccc4c(c3)OCO4)c(=S)[nH]c2c1	128%

Compound	binding response (% of control)
O=C(NCCN1CCOCC1)[C@H](Cc1ccccc1)N1C(=O)c2ccccc2C1=O	103%
COc1ccc(NC(=O)Cn2nnc(C(=O)NCCc3ccc(OC)c(OC)c3)c2N)cc1	98%
CCOC(=O)C(NS(=O)(=O)c1ccc(C)cc1)(C(F)(F)F)P(=O)(OCC(C)C)OCC(C)C (stereo unspecified)	90%
CCOc1cc(C2C(C(=O)OC)=CN(C3CCCC3)C=C2C(=O)OC)cc(Br)c1O	108%
O=C(Nc1ccc2ccccc2c1)Nc1ccc2snnc2c1	155%
CCN1CCN(CCNC(=O)c2ccc(/C=C3/Sc4ccccc4N(Cc4cccc(C)c4)C3=O)cc2)CC1	236% (active)
Cc1cc(Cl)ccc1OCc1nc(-c2ccncc2)no1	80%
O=C(NC1CCN(Cc2ccccc2)CC1)c1ccc(Oc2cc(Cl)cc(Cl)c2)o1	138%
O=C1NCC(=O)N(Cc2ccccc2)/C1=C/c1ccccc1	75%
CCC(C)OC(=O)C(C)Oc1ccc(-c2ccccc2)cc1 (stereo unspecified)	106%
CCCn1c(=N)n(CC(=O)c2ccc(Cl)c(Cl)c2)c2ccccc21	144%
Cc1ccc(CNC(=O)Cn2c(=O)c3sccc3n(Cc3cccc([N+](=O)[O-])c3)c2=O)cc1	103%
NC(N)=N/N=C/c1ccc(OCc2ccc(Cl)cc2Cl)cc1	234% (active)
O=C(NCc1ccccc1Cl)NC(=O)c1csc([N+](=O)[O-])c1	104%
Cc1cccc(OCCNC(=O)CSc2ccc(C(F)(F)F)cc2[N+](=O)[O-])c1	104%
O=C(NCC1CCCCC1)c1cc(S(=O)(=O)N2CCCCC2)ccc1N1CCOCC1	87%
Cc1ccc(N2C(=O)CC(N3CCSCC3)C2=O)c(C)c1 (stereo unspecified)	103%
CN(C)CCCNC(=O)/C=C/c1ccc(OCc2c(F)cccc2Cl)cc1	150%
Cc1ccccc1-c1ccc(Nc2ccc(C(=O)N3CCOCC3)cc2)nn1	103%
CN1C(=O)/C(=C\c2ccc(-c3ccccc3)o2)SC1=S	23%
Cc1cccc(CSc2nnc(C)c(=O)n2N)c1	100%
Cc1nn(-c2ccccc2)c(C)c1NC(=O)CCl	95%
